Laboratory results: PubChem BioAssay AID1159580 (chemical genetic matrix, 2015)
Several values for one entry are separate records, joined by “and”; a condition that tells them apart may be missing. Identical values can stand only once. About 2,000 (36%) of roughly 5,500 compounds were called active. Another 18% or so got no clear call; they are omitted. No stated cut-off is given here; in the data, active means normalized growth mostly below about 0.91 (no sharp cut-off); inconclusive means no clear call, values can overlap the other calls; inactive means mostly above about 0.92. This is one part of the list.

Assay: chemical genetic growth profiling, strain panel (AID 1159580);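 further: tested at 20 µM; growth read once vehicle control cultures reached saturation at 30 °C; 1 = growth at the plate median or of vehicle wells; lower values mean less growth of the strain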
Details: S. cerevisiae deletion strains, growth OD

Measured: normalized growth

O=C(/C=C/c1ccccc1)c1ccc(O[C@@H]2O[C@H](CO)[C@@H](O)[C@H](O)[C@H]2O)cc1O
inactive: locus YAL021C, strain ccr4, hits give low values 0.97 | locus YAL026C, strain drs2, hits give low values 0.923 | locus YAL030W, strain snc1, hits give low values 0.933 | locus YBR009C, strain hhf1, hits give low values 0.935 | locus YBR021W, strain FUR4, hits give low values 0.883 | locus YBR171W, strain sec66, hits give low values 0.914 | locus YBR229C, strain ROT2, hits give low values 0.922 | locus YBR279W, strain paf1, hits give low values 0.96 | locus YCL011C, strain gbp2, hits give low values 0.938 | locus YCL016C, strain dcc1, hits give low values 0.925 | locus YCL069W, strain vba3, hits give low values 0.96 | locus YCR088W, strain abp1, hits give low values 0.923 | locus YDL005C, strain med2, hits give low values 0.955 | locus YDL035C, strain GPR1, hits give low values 0.926 | locus YDL040C, strain nat1, hits give low values 0.937 | locus YDL074C, strain BRE1, hits give low values 0.861 | locus YDL101C, strain DUN1, hits give low values 0.943 | locus YDR069C, strain doa4, hits give low values 0.974 | locus YDR137W, strain rgp1, hits give low values 0.947 | locus YDR162C, strain NBP2, hits give low values 0.944 | locus YDR195W, strain ref2 1 | locus YDR334W, strain swr1, hits give low values 0.95 | locus YDR335W, strain msn5, hits give low values 0.938 | locus YDR392W, strain spt3, hits give low values 0.787 | locus YEL003W, strain gim4, hits give low values 0.931 | locus YEL037C, strain rad23, hits give low values 0.945 | locus YEL061C, strain CIN8 (second series), hits give low values 0.928 | locus YER015W, strain faa2, hits give low values 0.938 | locus YER111C, strain swi4, hits give low values 0.935 | locus YFR010W, strain ubp6, hits give low values 0.951 | locus YGL078C, strain dbp3, hits give low values 0.948 | locus YGL167C, strain pmr1, hits give low values 0.947 | locus YGL227W, strain vid30, hits give low values 0.932 | locus YGL248W, strain PDE1, hits give low values 0.936 | locus YGR252W, strain gcn5, hits give low values 0.79 | locus YHR013C, strain ard1, hits give low values 0.941 | locus YHR027C, strain rpn1, hits give low values 0.957 | locus YHR030C, strain SLT2, hits give low values 0.922 and 0.953 | locus YHR079C, strain IRE1, hits give low values 0.918 | locus YHR142W, strain chs7, hits give low values 0.882 | locus YIL066C, strain RNR3, hits give low values 0.906 | locus YIL073C, strain SPO22, hits give low values 0.956 | locus YJL092W, strain hpr5, hits give low values 0.926 | locus YJL095W, strain BCK1 (second series), hits give low values 0.944 | locus YJL095W, strain BCK1, hits give low values 0.923 and 0.945 | locus YJL115W, strain asf1, hits give low values 0.941 | locus YJL129C, strain trk1, hits give low values 0.897 | locus YJL154C, strain vps35, hits give low values 0.942 | locus YJL166W, strain qcr8, hits give low values 0.928 | locus YJL187C, strain SWE1 (second series), hits give low values 0.93 | locus YJL187C, strain SWE1, hits give low values 0.95 | locus YJR043C, strain POL32, hits give low values 0.893 | locus YJR066W, strain TOR1, hits give low values 0.857 | locus YJR075W, strain HOC1, hits give low values 0.913 | locus YKL009W, strain mrt4, hits give low values 0.906 | locus YKL160W, strain elf1, hits give low values 0.911 | locus YKL190W, strain CNB1, hits give low values 0.934 | locus YKR026C, strain gcn3, hits give low values 0.933 | locus YKR091W, strain srl3, hits give low values 0.938 | locus YLL041C, strain sdh2, hits give low values 0.937 | locus YLR027C, strain aat2, hits give low values 0.937 | locus YLR039C, strain RIC1, hits give low values 0.918 | locus YLR058C, strain SHM2, hits give low values 0.93 | locus YLR113W, strain HOG1, hits give low values 0.937 | locus YLR221C, strain rsa3, hits give low values 0.934 | locus YLR258W, strain gsy2, hits give low values 0.916 | locus YLR262C, strain YPT6 (second series), hits give low values 0.911 | locus YLR262C, strain YPT6, hits give low values 0.949 | locus YLR320W, strain mms22, hits give low values 0.894 | locus YLR357W, strain rsc2, hits give low values 0.929 | locus YML032C, strain rad52, hits give low values 0.916 | locus YML120C, strain ndi1, hits give low values 0.933 | locus YMR058W, strain fet3, hits give low values 0.931 | locus YMR125W, strain sto1, hits give low values 0.938 | locus YMR205C, strain PFK2, hits give low values 0.922 | locus YMR231W, strain pep5, hits give low values 0.947 | locus YMR307W, strain GAS1, hits give low values 0.692 | locus YNL067W, strain RPL9B, hits give low values 0.945 | locus YNL071W, strain lat1, hits give low values 0.942 | locus YNL183C, strain NPR1, hits give low values 0.911 | locus YNL209W, strain ssb2, hits give low values 0.937 | locus YNL233W, strain BNI4, hits give low values 0.877 | locus YNL248C, strain rpa49, hits give low values 0.896 | locus YNL322C, strain KRE1 (second series), hits give low values 0.921 | locus YNL322C, strain KRE1, hits give low values 0.936 | locus YNR049C, strain mso1, hits give low values 0.919 | locus YNR052C, strain pop2, hits give low values 0.92 | locus YOL006C, strain TOP1, hits give low values 0.879 | locus YOL012C, strain htz1 1.32 | locus YOR001W, strain rrp6, hits give low values 0.953 | locus YOR061W, strain CKA2, hits give low values 0.933 | locus YOR070C, strain gyp1, hits give low values 0.93 | locus YOR080W, strain dia2, hits give low values 0.948 | locus YOR106W, strain vam3, hits give low values 0.9 | locus YOR231W, strain MKK1, hits give low values 0.952 | locus YOR270C, strain vph1, hits give low values 0.925 | locus YOR290C, strain snf2, hits give low values 0.941 | locus YPL051W, strain arl3, hits give low values 0.931 | locus YPL055C, strain LGE1, hits give low values 0.901 | locus YPL240C, strain hsp82, hits give low values 0.932 | locus YPL256C, strain CLN2, hits give low values 0.889
active: locus YBL061C, strain skt5, hits give low values 0.886 | locus YBR023C, strain chs3, hits give low values 0.912 | locus YBR231C, strain swc5, hits give low values 0.899 | locus YCL029C, strain bik1, hits give low values 0.889 | locus YCL061C, strain MRC1, hits give low values 0.919 | locus YDL185W, strain tfp1, hits give low values 0.885 | locus YDL192W, strain arf1, hits give low values 0.829 | locus YDR001C, strain nth1, hits give low values 0.916 | locus YDR101C, strain arx1, hits give low values 0.892 | locus YDR159W, strain sac3, hits give low values 0.855 | locus YDR297W, strain sur2, hits give low values 0.921 | locus YDR318W, strain mcm21, hits give low values 0.892 | locus YDR388W, hits give low values 0.877 | locus YDR502C, strain sam2, hits give low values 0.882 | locus YEL061C, strain CIN8, hits give low values 0.918 | locus YER016W, strain bim1, hits give low values 0.921 | locus YER110C, hits give low values 0.869 | locus YER155C, strain BEM2 (second series), hits give low values 0.853 | locus YER155C, strain BEM2, hits give low values 0.912 | locus YER167W, strain BCK2, hits give low values 0.9 | locus YGL086W, strain mad1, hits give low values 0.885 | locus YGL173C, strain kem1, hits give low values 0.899 | locus YGL240W, strain doc1, hits give low values 0.853 | locus YGL253W, strain hxk2, hits give low values 0.902 | locus YGR135W, strain pre9, hits give low values 0.886 | locus YHR079C, strain IRE1 (second series), hits give low values 0.886 | locus YHR094C, strain hxt1, hits give low values 0.888 | locus YHR129C, strain ARP1, hits give low values 0.91 | locus YHR200W, strain rpn10, hits give low values 0.873 | locus YIL125W, strain kgd1, hits give low values 0.895 | locus YIR030C, strain dcg1, hits give low values 0.881 | locus YJL134W, strain LCB3, hits give low values 0.917 | locus YJL164C, strain tpk1, hits give low values 0.91 | locus YJL168C, strain set2, hits give low values 0.888 | locus YKL068W, hits give low values 0.905 | locus YKL085W, strain MDH1 (second series), hits give low values 0.902 | locus YKL085W, strain MDH1, hits give low values 0.902 | locus YKR001C, strain vps1, hits give low values 0.819 | locus YLL001W, strain dnm1, hits give low values 0.896 | locus YLL026W, hits give low values 0.924 | locus YLR102C, strain apc9, hits give low values 0.891 | locus YLR268W, strain sec22, hits give low values 0.88 | locus YLR330W, strain CHS5, hits give low values 0.904 | locus YLR342W, strain FKS1 (second series), hits give low values 0.767 | locus YLR342W, strain FKS1, hits give low values 0.865 | locus YLR370C, strain arc18, hits give low values 0.91 | locus YLR371W, strain rom2, hits give low values 0.756 | locus YLR384C, strain iki3, hits give low values 0.907 | locus YLR418C, strain cdc73, hits give low values 0.739 | locus YML016C, strain PPZ1, hits give low values 0.909 | locus YML124C, strain tub3, hits give low values 0.897 | locus YMR078C, strain ctf18, hits give low values 0.9 | locus YMR129W, hits give low values 0.91 | locus YMR223W, strain ubp8, hits give low values 0.877 | locus YNL250W, strain rad50, hits give low values 0.892 | locus YNL271C, strain bni1, hits give low values 0.858 | locus YNL298W, strain CLA4, hits give low values 0.884 | locus YNL307C, strain MCK1, hits give low values 0.887 | locus YOL147C, strain pex11, hits give low values 0.903 | locus YOR069W, strain VPS5, hits give low values 0.917 | locus YOR083W, strain WHI5, hits give low values 0.859 | locus YOR136W, strain idh2, hits give low values 0.912 | locus YOR144C, strain elg1, hits give low values 0.886 | locus YOR184W, strain ser1, hits give low values 0.864 | locus YOR265W, strain rbl2, hits give low values 0.926 | locus YOR316C, strain cot1, hits give low values 0.9 | locus YPL078C, strain atp4, hits give low values 0.891 | locus YPL106C, strain sse1, hits give low values 0.811 | locus YPL241C, strain CIN2, hits give low values 0.916 | locus YPR119W, strain clb2, hits give low values 0.885 | locus YPR141C, strain kar3, hits give low values 0.877 | locus YPR163C, strain tif3, hits give low values 0.899 | locus YPR167C, strain met16, hits give low values 0.916 | strain wtn01, hits give low values 0.859
